Test results taken from PubChem BioAssay (NCATS).
Active and inactive are the calls of the source. Calls follow the shape of the full dose curve.

Assay: Cell Proliferation Assay Versus the ED40515 IL2 Independent ATL cell lines (AID 1053194)
Conditions: ED40515 IL2-independent ATL cells
Text: Adult T-cell leukemia (ATL) develops in individuals infected with human T-cell lymphotropic virus-1 (HTLV-1). Clinically, ATL is subclassified into four subtypes: smoldering, chronic, lymphomatous, and acute. Two autocrine loops (IL-2/IL-2Ralpha and IL-15/IL-15Ralpha) and one paracrine stimulation loop that involves IL-9 expression by ATL cells and IL-9Ralpha expression on monocytes are required to maintain viability and proliferation in the smoldering and chronic forms of the disease. These assays examined the differential response profiles for the MIPE library of approved and investigational drugs versus an IL2 dependent and independent matched ATL cell line, with the current submission examining the differential response profiles for drugs on an IL2 independent matched ATL cell line
Plate log growing ED40515 -IL2 cells: 1000cells/ well in 5uL phenol red free RPMI +5% FBS +1x p/s, Glutamine using 1536 well white griener tissue culture plates and multidrop cassette acoustic dispensing Columns 1 and 3 DMSO Columns 2 and 4, 9.2 uM Bortezomib Incubate 48 hours for celltiter glo 37C with 5%CO2 and 95% humidity with low evaporation lids Dispense 3 uL per well of cell titer glo with multidrop Incubate for 15 minutes at RT Read on VL/2 using Luminesence Wheel (Filter A)

| Compound | Potency |
| --- | --- |
| Cc1sc2c(c1C)C(c1ccc(Cl)cc1)=N[C@@H](CC(=O)OC(C)(C)C)c1nnc(C)n1-2 | 0.0833 µM (active) |
| CN(C)CCN(C)CCc1ccc(Cl)c(Cl)c1 | 16.6 µM (active) |
| COC[C@H]1OC(=O)c2coc3c2[C@@]1(C)C1=C(C3=O)C2CCC(=O)[C@@]2(C)C[C@H]1OC(C)=O (stereo partly drawn) | 14.8 µM (active) |
| CC(O)(CS(=O)(=O)c1ccc(F)cc1)C(=O)Nc1ccc(C#N)c(C(F)(F)F)c1 (stereo not drawn) | 18.7 µM (active) |
| O=C(O)C(=O)c1cn(Cc2ccccc2)c2ccc(-c3ccc(OC(F)(F)F)cc3)cc12 | 20.9 µM (active) |
| CNC(=O)N1N=C(c2ccc(N)cc2)c2cc3c(cc2CC1C)OCO3 (stereo not drawn) | 2.96 µM (active) |
| Cn1cc(C2=C(c3cn(C4CCN(Cc5ccccn5)CC4)c4ccccc34)C(=O)NC2=O)c2ccccc21 | 13.2 µM (active) |
| COC1(CS(=O)c2ccccc2)CCN(CCc2c[nH]c3ccc(F)cc23)CC1 (stereo not drawn) | 23.5 µM (active) |
| Cn1c(CCCC(=O)O)nc2cc(N(CCCl)CCCl)ccc21 | 18.7 µM (active) |
| Cc1cc(SCc2sc(-c3ccc(C(F)(F)F)c(F)c3)nc2C)ccc1OCC(=O)O | 26.4 µM (active) |
| CO[C@@H](C(=O)N1Cc2[nH]nc(NC(=O)c3ccc(N4CCN(C)CC4)cc3)c2C1)c1ccccc1 | 7.43 µM (active) |
| C[C@]12CCC(=O)C(O)=C1CC[C@@H]1[C@@H]2CC[C@]2(C)C(=O)CC[C@@H]12 | 26.4 µM (active) |
| CS(=O)c1ccc(-c2nc(-c3ccc(F)cc3)c(-c3ccncc3)[nH]2)cc1 (stereo not drawn) | 29.6 µM (active) |
